From PubChem
The sample as a whole holds a higher share of hits than the screen did.
Tg IFNy HTS – T. gondii growth inhibition with IFN-gamma, primary screen, cell-based; activity change, negative = inhibition, % (test concentration not listed); AID 1259416, 2018; actives 3.8% (n = 69,000); Toxoplasma gondii growth in IFN-gamma-treated host cells; hits give low values; in the data active means activity change below about -70%, passing the limit was not always enough;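 further: host cells are HeLa cells infected with Toxoplasma gondii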
An asterisk follows results filed as active; i = inactive; ! = a repeat was not active.

SMILES | Tg IFNy HTS
CCOC(=O)N1CCC2(CC1)OC(=O)C(C)=C2C(=O)Nc1ccc(F)cc1F | 69
Cc1ccc2[nH]c3c(c2c1)CCc1nonc1-3 | -99*
COc1ccccc1CNC(=O)Cn1c(=O)ccc2cc(S(=O)(=O)N3CCC(C)CC3)ccc21 | -33
Cc1cccc(CNc2nc(-c3nnc(-c4ccc(F)cc4)o3)nc3ccccc23)c1 | -101*
CO[C@H]1CN(C)C(=O)c2cc(NC(=O)c3cnccn3)ccc2OC[C@H](C)NC[C@@H]1C | 173
Cc1ccc2c(=O)c3ccccc3n(CCCN)c2c1C | -87*!
CCn1c(CC2CCN(c3cnc4ccccc4n3)CC2)nn(C)c1=O | -36
Cc1cnc(-n2cnnc2)c(-c2ccc3c(c2)OCCO3)c1 | 3
Cc1oc(-c2ccc(Cl)cc2)nc1Cn1nnc(C(=O)Nc2ccc(F)cc2F)c1C | -10
Cc1c(Cl)cccc1NC(=O)Cn1c(=O)cc(C(=O)N2CCCCC2)c2ccccc21 | 7
Brc1ccc2c(c1)C1C=CCC1C(C1CC=CCC1)N2 (centres undefined) | 27
COc1cccc(CNc2nc(-c3nnc(-c4cccc(C)c4)o3)nc3ccccc23)c1 | -92*
C=C(C)COc1ccccc1C(=O)NC1C=CS(=O)(=O)C1 (centres undefined) | 63
CCC(C)NC(=O)Cn1c(=O)ccc2cc(S(=O)(=O)N3CCC(C)CC3)ccc21 (centres undefined) | 109
CCCCC(=O)Nc1ccc(-c2nc(-c3ccc(C)cc3C)co2)cc1 | -29
O=C(CCNC(=O)C(=O)N1CCCCCC1)Nc1ccccc1F | 5
Cc1oncc1C(=O)NCc1cc(=O)n2c(n1)CN(C)CCC2 | -57
CC(C)c1cc(C2CCN(Cc3ccc(C4CCCCO4)o3)CC2)[nH]n1 (centres undefined) | -43
Cc1cc(C(=O)N2CCC(c3oncc3-c3cnccn3)CC2)on1 | -3
Nc1ncnc2nc[nH]c12 | 6
N#C[C@@H]1[C@@H](c2ccccc2-c2cccc(F)c2)[C@H](CO)N1C(=O)NC1CCCCC1 | 11
CCCS(=O)(=O)N1C[C@H]2COC[C@H](c3nc(C)no3)[C@H]2C1 | -1
CCC(CC)C(=O)Nc1cc(Cl)ccc1OC | -3
O=C(Oc1ccc(Cl)cc1)c1cscc1Sc1ccc(Cl)cc1 | -101*
C[C@]12CCC3c4ccc(OC(=O)c5ccccc5)cc4CCC3C1CC[C@@H]2O (some centres undefined) | -87*
SMILES | Tg IFNy HTS
CCNc1nc(C)nc2sc(CC)cc12 | -7
Cc1cccc(NC(=O)C(=O)NCCc2csc(-c3cccc(F)c3)n2)c1C | -21
CO[C@H]1CN(C)C(=O)c2cc(NC(=O)c3ccc(Oc4ccccc4)cc3)ccc2OC[C@@H](C)NC[C@H]1C | 21
COc1ccc(S(=O)(=O)N2Cc3ccccc3CC2C(=O)Nc2ccc(C)cc2)cc1 (centres undefined) | -4
O=C(NCCc1c[nH]c2ccc(Cl)cc12)c1cc(-c2ccccn2)nc2ccccc12 | -70
N#Cc1cnc(SCc2cc(=O)[nH]c3ccccc23)nc1N | -101*
Cn1c(CN2CCOCC2)nnc1SCCOc1ccccc1 | 2
CC(=O)N1CCC2(CC1)OC(=O)C(C)=C2C(=O)NCCC(C)C | 67
CCn1c(-c2cc(NC(=O)c3cncc(Br)c3)n[nH]2)cc2ccc(OC)cc21 | -85*
Cc1ccc(CNC2=NCCNC23CCN(S(=O)(=O)c2ccc(CC(C)C)cc2)CC3)cc1 | -57
C1CCc2c(nn3c2n2nc4c(c2n2nc5c(c32)CCCC5)CCCC4)C1 | 23
COc1ccc(-c2nc(C)c(CCNC(=O)C(=O)Nc3ccccc3)s2)cc1 | 1
CCN1CCN(Cc2ccc(NC(=O)CN3C(=O)CCc4cc(Br)ccc43)cc2)CC1 | -92*
O=C(Cn1c([C@H]2CCCO2)cc2cccnc21)NCCOc1ccccc1 | -4
Cc1ccc2c(c1)c1nc3ccccc3nc1n2C | -63
Cc1cccc(C)c1NC(=O)c1nnn(Cc2nc(-c3cccc(Cl)c3)oc2C)c1C | 26
COc1ccccc1Nc1nn(-c2ccc(F)cc2)c2c1C(=O)CCC2 | -40
COc1ccc(C(=O)N2CCCN(CC3CC3)C(C(C)C)C2)c(OC)c1 (centres undefined) | 0
Cc1cnn(Cc2nc(-c3ccc(NC(=O)c4ccc(C#N)cc4)cc3)oc2C)c1 | -52
Cc1cccc(NC(=O)NCC(c2cccnc2)c2c[nH]c3ccccc23)c1 (centres undefined) | 457
CC(C)C(NC(=O)c1cccc(-n2cnnc2)c1)c1cccs1 (centres undefined) | 115
CCC1c2cccn2CCN1C(=O)c1cccc(NCc2cccnc2)c1C (centres undefined) | 2
